From PubChem BioAssay AID1159580 (chemical genetic matrix, 2015)
In all, about 5,500 compounds went through this assay and about 2,000 (36%) were called active. Another 18% or so got no clear call; they are omitted. Cut-off read from the data, not from the text of the source: active = normalized growth mostly below about 0.91 (no sharp cut-off); inconclusive = no clear call, values can overlap the other calls; inactive = mostly above about 0.92. The list shows a part of the results.

Assay: chemical genetic growth profiling, strain panel (AID 1159580);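 note: tested at 20 µM; growth read once vehicle control cultures reached saturation at 30 °C; 1 = growth at the plate median or of vehicle wells; lower values mean less growth of the strain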
Details: S. cerevisiae deletion strains, growth OD
[1] = locus YDL101C, strain DUN1, stronger effect = lower value
[2] = locus YHR030C, strain SLT2, stronger effect = lower value

Measured: normalized growth

Cc1onc(-c2c(F)cccc2Cl)c1C(=O)ON=C1C2CC3CC(C2)CC1C3
active: locus YBL105C, strain PKC1, stronger effect = lower value 1.11 [resistant] | locus YBR135W, strain CKS1, stronger effect = lower value 1.09 [resistant] | locus YBR136W, strain MEC1, stronger effect = lower value 1.08 [resistant] | locus YBR160W, strain CDC28, stronger effect = lower value 1.08 [resistant] | locus YDL017W, strain CDC7, stronger effect = lower value 1.08 [resistant] | locus YDL028C, strain MPS1, stronger effect = lower value 1.08 [resistant] | locus YDL108W, strain KIN28, stronger effect = lower value 1.09 [resistant] | locus YDR226W, strain ADK1, stronger effect = lower value 1.06 [resistant] | locus YFR003C, strain YPI1, stronger effect = lower value 1.09 [resistant] | locus YIL147C, strain SLN1, stronger effect = lower value 1.1 [resistant] | locus YKL193C, strain SDS22, stronger effect = lower value 1.08 [resistant] | locus YLR113W, strain HOG1, stronger effect = lower value 0.816 | locus YMR001C, strain CDC5, stronger effect = lower value 1.07 [resistant] | locus YNL006W, strain LST8, stronger effect = lower value 1.1 [resistant] | locus YNL161W, strain CBK1, stronger effect = lower value 1.08 [resistant] | locus YNL222W, strain SSU72, stronger effect = lower value 1.1 [resistant] | locus YOR329C, strain SCD5, stronger effect = lower value 1.1 [resistant] | locus YPL209C, strain IPL1, stronger effect = lower value 1.09 [resistant] | locus YPR025C, strain CCL1, stronger effect = lower value 1.1 [resistant]
inactive: locus YAR019C, strain CDC15, stronger effect = lower value 1.06 | [1] 0.97 | locus YDL132W, strain cdc53, stronger effect = lower value 1.06 | locus YDL214C, strain PRR2, stronger effect = lower value 0.955 | locus YDR052C, strain DBF4, stronger effect = lower value 0.997 | locus YDR054C, strain cdc34, stronger effect = lower value 1.04 | locus YDR477W, strain SNF1, stronger effect = lower value 0.965 | locus YER123W, strain YCK3, stronger effect = lower value 0.939 | locus YER133W, strain GLC7, stronger effect = lower value 0.979 | locus YFL009W, strain cdc4, stronger effect = lower value 1.06 | locus YFL029C, strain CAK1, stronger effect = lower value 1.07 | locus YFR019W, strain FAB1, stronger effect = lower value 0.967 | locus YFR028C, strain CDC14, stronger effect = lower value 1.02 | locus YGR040W, strain KSS1, stronger effect = lower value 0.953 | locus YGR052W, strain FMP48, stronger effect = lower value 0.974 | locus YGR092W, strain DBF2, stronger effect = lower value 0.982 | [2] 0.895 | locus YHR079C, strain IRE1, stronger effect = lower value 0.967 | locus YHR082C, strain KSP1, stronger effect = lower value 0.981 | locus YHR205W, strain SCH9, stronger effect = lower value 0.85 | locus YJL095W, strain BCK1, stronger effect = lower value 0.968 | locus YJL128C, strain PBS2, stronger effect = lower value 1.01 | locus YJL157C, strain FAR1, stronger effect = lower value 0.95 | locus YJR016C, strain ILV3, stronger effect = lower value 1.04 | locus YJR066W, strain TOR1 (second series), stronger effect = lower value 0.924 | locus YJR066W, strain TOR1, stronger effect = lower value 0.98 | locus YKL048C, strain ELM1, stronger effect = lower value 0.968 | locus YKL067W, strain YNK1, stronger effect = lower value 0.974 | locus YKL101W, strain HSL1, stronger effect = lower value 0.94 | locus YKL203C, strain TOR2, stronger effect = lower value 0.969 | locus YLR133W, strain CKI1, stronger effect = lower value 0.951 | locus YLR403W, strain SFP1, stronger effect = lower value 0.894 | locus YML070W, strain DAK1, stronger effect = lower value 0.934 | locus YMR205C, strain PFK2 (second series), stronger effect = lower value 0.971 | locus YMR277W, strain FCP1, stronger effect = lower value 1.06 | locus YNL020C, strain ARK1, stronger effect = lower value 0.955 | locus YNL183C, strain NPR1, stronger effect = lower value 0.917 | locus YNL207W, strain RIO2, stronger effect = lower value 1.03 | locus YNL307C, strain MCK1 (second series), stronger effect = lower value 0.953 | locus YOL078W, strain AVO1, stronger effect = lower value 1.05 | locus YOL136C, strain PFK27, stronger effect = lower value 0.933 | locus YOR061W, strain CKA2, stronger effect = lower value 0.965 | locus YOR119C, strain RIO1, stronger effect = lower value 0.976 | locus YOR231W, strain MKK1, stronger effect = lower value 0.9 | locus YPL031C, strain PHO85, stronger effect = lower value 0.975 | locus YPL153C, strain RAD53, stronger effect = lower value 0.959 | locus YPL204W, strain HRR25, stronger effect = lower value 0.931 | locus YPL256C, strain CLN2, stronger effect = lower value 0.866 | locus YPR106W, strain ISR1, stronger effect = lower value 1.04 | locus YPR111W, strain DBF20, stronger effect = lower value 1.06 | strain NNK1, stronger effect = lower value 1.03 | strain TSCII, stronger effect = lower value 1.04

CCN(CC)CCNC(=O)c1c(-c2c(Cl)cccc2Cl)noc1C
inactive: locus YAL013W, strain DEP1, stronger effect = lower value 0.996 | locus YBR229C, strain ROT2, stronger effect = lower value 1.01 | locus YCL061C, strain MRC1, stronger effect = lower value 1.02 | [1] 1 | locus YDR150W, strain NUM1, stronger effect = lower value 0.903 | locus YEL061C, strain CIN8, stronger effect = lower value 1.04 | locus YGR078C, strain PAC10, stronger effect = lower value 1.01 | [2] 1.07 | locus YHR087W, strain rtc3, stronger effect = lower value 0.998 | locus YJR043C, strain POL32, stronger effect = lower value 1.03 | locus YJR075W, strain HOC1, stronger effect = lower value 0.982 | locus YLR039C, strain RIC1, stronger effect = lower value 1.16 | locus YLR058C, strain SHM2 (second series), stronger effect = lower value 0.99 | locus YLR085C, strain ARP6, stronger effect = lower value 1.05 | locus YLR262C, strain YPT6, stronger effect = lower value 1.15 | locus YML094W, strain GIM5, stronger effect = lower value 1.02 | locus YMR219W, strain ESC1, stronger effect = lower value 1.01 | locus YMR263W, strain SAP30, stronger effect = lower value 0.992 | locus YNL153C, strain GIM3, stronger effect = lower value 0.99 | locus YNL298W, strain CLA4 (second series), stronger effect = lower value 1.05 | locus YNL322C, strain KRE1, stronger effect = lower value 1 | locus YNR030W, strain Alg12, stronger effect = lower value 1.02 | locus YOL006C, strain TOP1, stronger effect = lower value 1.03 | locus YPL055C, strain LGE1, stronger effect = lower value 0.99 | locus YPL241C, strain CIN2, stronger effect = lower value 1.01 | locus YPR135W, strain CTF4, stronger effect = lower value 0.973
